# From PubChem BioAssay (NCI)
# About 83,000 compounds went through this panel and 20% of them were active in at least one assay; those are over-represented in the sample as a whole.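 Negative percent growth values reflect cell death: -40 means 40% of the cells present at the start died, and -100 means all died.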 Values without a mark were called inactive. Calls of active or inactive are those of the source. How the source made its calls: active means growth percent below 10; inactive means the rest.
# Experiments:
# Assay in all cases: NCI-60 one-dose screen, 48 h (100 = growth as untreated, 0 = no growth, -100 = all killed)
# Conditions in all cases: 10 µM unless noted
# NCI-H23 lung = tested on: NCI-H23 lung
# NCI-H226 lung = tested on: NCI-H226 lung
# NCI-H322M lung = tested on: NCI-H322M lung
# HOP-62 NSCLC = tested on: HOP-62 NSCLC
# NCI-H460 lung = tested on: NCI-H460 lung
# HOP-92 NSCLC = tested on: HOP-92 NSCLC
# NCI-H522 lung = tested on: NCI-H522 lung
# A549/ATCC NSCLC = tested on: A549/ATCC NSCLC
# 786-0 renal = tested on: 786-0 renal
# COLO 205 colon = tested on: COLO 205 colon
# DU-145 prostate = tested on: DU-145 prostate
# K-562 leukemia = tested on: K-562 leukemia
# MALME-3M melanoma = tested on: MALME-3M melanoma
# MDA-MB-231 breast = tested on: MDA-MB-231 breast
# RXF 393 renal = tested on: RXF 393 renal
# SF-268 CNS = tested on: SF-268 CNS
# SF-295 CNS = tested on: SF-295 CNS
# UACC-257 melanoma = tested on: UACC-257 melanoma
# M14 melanoma = tested on: M14 melanoma
# SF-539 CNS = tested on: SF-539 CNS
SMILES,growth (NCI-H23 lung),growth (NCI-H226 lung),growth (NCI-H322M lung),growth (HOP-62 NSCLC),growth (NCI-H460 lung),growth (HOP-92 NSCLC),growth (NCI-H522 lung),growth (A549/ATCC NSCLC),growth (786-0 renal),growth (COLO 205 colon),growth (DU-145 prostate),growth (K-562 leukemia),growth (MALME-3M melanoma),growth (MDA-MB-231 breast),growth (RXF 393 renal),growth (SF-268 CNS),growth (SF-295 CNS),growth (UACC-257 melanoma),growth (M14 melanoma),growth (SF-539 CNS)
O=[N+]([O-])c1cc(S(=O)(=O)Oc2ccccc2)ccc1Cl,30.7%,75.3%,-13.3% (active),54%,1.7% (active),24.1%,14.3%,88.4%,24.1%,5.56% (active),-81% (active),1.22% (active),-68.8% (active),40.7%,35%,24.2%,28.7%,45.4%,-21.5% (active),
Cc1cc(N/N=C/c2nc(-c3ccc(Br)cc3)oc2C)c2cc(Cl)ccc2n1,101%,84.7%,91.9%,107%,12.8%,72%,76.5%,65.5%,34.1%,104%,60.7%,-17.6% (active),55.6%,67.2%,85.5%,80%,101%,95.6%,40.8%,98.5%
O=C1/C(=C/c2ccc(Cl)cc2)CN(Cc2cn(CCNc3ccnc4cc(Cl)ccc34)nn2)C/C1=C\c1ccc(Cl)cc1,-71.3% (active),-70.6% (active),-87% (active),-100% (active),-78.6% (active),-75% (active),-99.4% (active),-85.1% (active),-88.7% (active),-100% (active),-97.3% (active),-34.5% (active),-69.5% (active),-43.2% (active),-94.5% (active),-78% (active),,-92.1% (active),-70.5% (active),-97% (active)
O=C1c2c(c3c4ccccc4n(CCCCCCBr)c3c3[nH]c4ccccc4c23)C(=O)N1O,-0.173% (active),70.5%,14.8%,8.33% (active),5.88% (active),-13.6% (active),-7.94% (active),6.36% (active),17.3%,62.4%,22.6%,8.97% (active),-20% (active),-13.8% (active),29.1%,24.7%,4.87% (active),,15.5%,-6% (active)
S=C1CC(=S)NC(=S)N1,103%,103%,124%,104%,102%,102%,101%,111%,106%,100%,108%,119%,121%,106%,107%,102%,116%,105%,103%,
CN(C)CCCC(C#N)c1ccccc1 (stereo not given),103%,107%,115%,103%,116%,105%,119%,105%,97.9%,119%,122%,99.1%,131%,112%,115%,114%,110%,104%,104%,
CN(C)c1cccc2c(S(=O)(=O)/N=C(\N)Nc3nc4ccccc4s3)cccc12,66.6%,69.8%,83.4%,40.6%,30.3%,60.2%,30.1%,52.3%,77.6%,85.6%,96%,21.9%,73.7%,68.3%,54.6%,69.7%,33.6%,78.3%,45.3%,52.4%
CN1CCN(CCCOc2ccc3nc(Nc4ccc(Cl)c(C(F)(F)F)c4)ccc3c2)CC1,67.3%,88.9%,53.6%,57.8%,44.4%,43%,90.2%,55.3%,68.6%,-40.7% (active),54.1%,-28.2% (active),55.9%,-12.9% (active),58.8%,59.7%,56%,,-11.6% (active),47%
C=C1C(=O)O[C@H]2[C@H]1CC/C(Cn1cc(-c3cccc(Cl)c3)nn1)=C\CC[C@@]1(C)O[C@@H]21,-35% (active),-57.9% (active),66.2%,-38.4% (active),16.6%,-73.2% (active),-74.4% (active),31%,-83.9% (active),-79.5% (active),-99.4% (active),0.665% (active),-77.3% (active),-54.1% (active),-88.4% (active),-47.9% (active),72.4%,,-56.4% (active),-76.7% (active)
O=C(/C=C/c1cc(-c2ccc3c(c2)OCO3)n[nH]1)c1ccc2c(c1)OCO2,94.6%,89.4%,86.6%,96.9%,97.5%,77.7%,72%,90.7%,99.2%,97.7%,104%,82.6%,106%,92.4%,94.4%,93.3%,97%,96.1%,99.6%,
COc1ccc(C2CC(c3ccc(OC)cc3OC)=NN2c2ccc(S(N)(=O)=O)cc2)cc1 (stereo not given),90.7%,101%,94.4%,119%,87.3%,77.7%,63.7%,59%,99.3%,112%,115%,58.3%,123%,110%,82.4%,161%,88.5%,77.3%,96.2%,103%
COc1cc(-c2nn(-c3cccc(NC(=O)Nc4ccc(Cl)c(Cl)c4)c3)cc2-c2ccncc2)ccc1Cl,1.67% (active),9.61% (active),38.8%,10.2%,2.32% (active),-34.3% (active),-14.7% (active),-5.88% (active),15.3%,-80.4% (active),20%,3.63% (active),-19.9% (active),-40.1% (active),-22.8% (active),17.9%,,-36.6% (active),0.293% (active),12.3%
COc1cccc(/C=C2\Oc3cc(OCCCN4CCCC4)ccc3C2=O)c1OC,96.8%,86%,92.8%,97.7%,96.2%,91.2%,91.5%,97.2%,98.5%,105%,106%,73%,94%,97.2%,93.1%,91.9%,97.4%,99.3%,91.5%,94.6%
COc1ccc(NC(=O)CSc2nc(-c3ccc(OC)c(OC)c3)cc(-c3cc(OC)c(OC)c(OC)c3)n2)cc1,101%,108%,90.4%,106%,97.7%,76.8%,79.6%,95.7%,95.1%,82.5%,112%,95.7%,128%,91.9%,101%,102%,126%,111%,102%,
